This is a sample that favours compounds with a hit; in the whole collection about 19% have one here.
Chronic BCR inh: blocks chronic active B-cell receptor signaling; ABC-DLBCL IkBa-CBG/CBR reporter, luminescence ratio, 4 h; 340,000 tested, 0.05% active; Potency, µM (highest dose often 46.1 µM), hits mostly inhibitors; active = well fitted inhibition curve with a large enough effect in the signal ratio, with a control signal flat, not every such curve was filed as active; inconclusive = small, poorly fitted or top-dose-only effect, or effect the other way, or a change in a side signal; the % refers to the signal ratio
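TMD8 ABC-DLBCL cells carrying doxycycline-inducible green luciferase fused to IkappaBalpha plus unfused red luciferase were exposed to compounds (up to 46 uM) for 4 hrs at 37C. Activity came from the overlap-corrected green/red luminescence ratio.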
TDP1 cell noCPT: qHTS for Inhibitors of human tyrosyl-DNA phosphodiesterase 1 (TDP1): qHTS in cells in absence of CPT; DT40 Tdp1-/- hTDP1 cells, no CPT, ATP luminescence, 48 h; Potency, µM (doses to about 46.2 µM), hits mostly inhibitors; 420,000 tested, 15% active; AID 686978, 2013; also: nearly all actives have a fitted effect of over 55% in size
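A cellular qHTS used chicken DT40 cells lacking endogenous Tdp1 but carrying stably transfected human TDP1. Compounds were applied without camptothecin, and cell growth kinetics were judged by ATP-dependent luminescence after ≥48 hr.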
SW480 rerep: induces DNA re-replication in SW480 colon adenocarcinoma cells; Potency, µM (titrated, usually from 46.1 µM), usual class: activators; SW480 DNA re-replication, Hoechst DNA content imaging, 48 h; 340,000 tested, 1.8% active; also: nearly all actives have a fitted effect of over 55% in size
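Readout is total intensity of Hoechst-stained nuclei, excited at 405 nm and collected at 500-530 nm. Compound treatment lasted 48 hr at 37 C in 5% CO2 before staining.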
TDP1 cell CPT: DT40-hTDP1 cell growth loss with CPT | chicken DT40 Tdp1-/-;hTDP1 cells + 20 nM CPT, ATP luminescence, 48 h | Potency, µM (series often up to 46.2 µM), actives largely listed as inhibitors | 420,000 tested, 12% active | AID 686979; also: nearly all actives have a fitted effect of over 55% in size
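Chicken DT40 Tdp1-/- cells stably complemented with human TDP1 were seeded at 400 cells/well in medium containing 20 nM camptothecin, exposed to pin-transferred compounds, and grown at 37 °C for at least 48 hr. Viability was read as ATP luminescence.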
IL-1B inflam inh: blocks inflammasome-driven IL-1 beta release; THP-1 LPS/ATP IL-1B secretion, AlphaLISA, 16 h; hits give low values; activity change, % at 57.5 µM; 360,000 tested, 4.7% active; AID 743279; in the data active = activity change below about -50%; inconclusive = mostly about -30% to -49%
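Secreted IL-1B measured by AlphaLISA bead assay after 16 h compound exposure of THP-1 cells; compounds (final up to 57.5 uM) added 1 h before LPS (250 ng/mL) and ATP (1.25 mM) stimulation; lower signal means less secretion.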
MCF10A rereplic: DNA re-replication induction in MCF 10a cells. MCF 10A DNA re-replication, Hoechst nuclear intensity, 48 h. Potency, µM (highest dose often 46.1 µM), most hits filed as activators. 350,000 tested, 2.9% active; also: nearly all actives have a fitted effect of over 50% in size
Numbers stand for hits; 0 = inactive; ? = inconclusive; - = not tested or not shown; ! = not active in a repeat; [ ] = another dose, or the depositor's remark. Unless noted, calls follow the shape of the dose curve; as a rule, active = well fitted curve in the direction sought with a large enough effect; inconclusive = small, poorly fitted or top-dose-only effect, or another doubt; inactive = no such curve, though single readings can be large; an effect the other way counts as inactive or inconclusive.

SMILES	Chronic BCR inh	TDP1 cell noCPT	SW480 rerep	TDP1 cell CPT	IL-1B inflam inh	MCF10A rereplic
Cc1nnc(-c2cnn(C)c2N)n1CCCN1CCOCC1	0	0	0	0	0	0
Cc1ccc2[nH]c3c(c2c1)CN(C(C)C)CC3	0	?	0	?	0	0
COc1ccccc1CCNC(=O)C(=O)NCC(c1cccnc1)N1CCN(c2ccccc2)CC1 (centres undefined)	-	12µM	-	12µM	-	-
Cc1ccc(NC(=O)CCS(=O)(=O)c2cccc3nsnc23)c(C)c1	-	0	-	0	-	-
Nc1ccn([C@@H]2O[C@H](C(=O)N[C@H]3c4ccccc4C[C@H]3O)[C@@H](O)[C@H]2O)c(=O)n1	-	0	-	0	0	-
O=C(/C=C/c1ccc(Cl)cc1)N1CCN(c2c(Cl)cccc2[N+](=O)[O-])CC1	0	15µM	0	?	-76	0
Cc1cc(NC(=O)CSC2=Nc3ccccc3C3=NC(Cc4ccccc4)C(=O)N23)n[nH]1 (centres undefined)	0	0	0	0	0	0
COc1ccc(NC(=O)c2sc3nc(-c4cccnc4)ccc3c2N)cc1OC	0	0	?	0	0	15µM
COc1ccc(CNc2ncnc3ccc(-c4ccccc4C#N)cc23)c(OC)c1	-	0	-	?	-	-
O=C(N/N=C/c1ccccc1Cl)c1[nH]c2ccc(Br)cc2c1-c1ccccc1	?	0.651µM	?	1.3µM	0	?
Cc1cc(C)cc(NS(=O)(=O)c2ccc(-c3cc(C)no3)cc2)c1	-	1.2µM	-	1.3µM	-	-
COc1ccc(C(CC(=O)NCc2ccccc2Cl)N2Cc3ccccc3C2=O)cc1OC (centres undefined)	-	?	-	0	-	-
O=C(CNC(=O)c1ccc2c(=O)n3c(nc2c1)CCC3)Nc1ccc(F)c(F)c1	0	0	0	0	0	0
CC(=O)Nc1ccc(S(=O)(=O)N(C)c2ccc(OCCOc3ccccc3F)cc2)cc1	?	?	0	?	0	0
CC(/C=N\NC(=O)Cn1c(C)nc2ccccc21)=C\c1ccccc1	0	8.2µM	0	8.2µM	0	0
COc1ccc(NC(=O)/C=C/c2cc(OC)c(OC)c(OC)c2)cn1	0	0	0	0	0	0
CC(C)C(=O)N1CCCC1(C)C(=O)Nc1cccc(Oc2ccccc2)c1 (centres undefined)	-	?	-	?	0	-
CC(=O)N1CCc2c(sc(NC(=O)C3CCCN3S(=O)(=O)c3cccs3)c2C(N)=O)C1 (centres undefined)	?	16.4µM	0	20.6µM	0	0
CNC(=S)NN=C(C)CCCC(C)=NNC(=S)NC	-	0.021µM	0.41µM	0.16µM	-105	0
CCc1cc(=O)oc2c3c(cc(OCC(=O)NCc4ccncc4)c12)OC(C)(C)CC3	0	21µM	0	16µM	0	0
COc1cccc(CNC(=O)c2oc3c(c2C)-c2nn(Cc4cccc(Cl)c4)cc2CC3)c1OC	-	21µM	-	16µM	-	-
Nc1nc2[nH]cc(CCc3ccc(C(=O)N[C@@H](CCC(=O)O)C(=O)O)cc3)c2c(=O)[nH]1	-	0.03µM	-	0.047µM	-	-
CCc1ccc(CNC(=O)C2Cc3cc(S(=O)(=O)N4CCCCCC4)ccc3N2C(C)=O)cc1 (centres undefined)	-	?	-	23µM	-	-
COc1ccc2c(c1)Sc1ccccc1N2	0	16µM	0	?	0	?
N#CCCN(Cc1cccnc1)C(=S)NC1CC2C=CC1C2 (centres undefined)	0	0	0	0	0	0
SMILES	Chronic BCR inh	TDP1 cell noCPT	SW480 rerep	TDP1 cell CPT	IL-1B inflam inh	MCF10A rereplic
CC(C)(C)c1csc(NC(=O)CCS(=O)(=O)c2ccc(F)cc2)n1	-	8.2µM	-	8.2µM	0	-
O=C(O)CCCC(=O)N1CCN(c2cccc(Cl)c2)CC1	0	0	0	0	0	0
CC(C)CN(Cc1cc(=O)oc2cc3c(cc12)CCCC3)CC(C)C	0	21µM	0	?	0	0
Cc1c(C(=O)NCC(c2ccco2)N(C)C)oc2c(Cl)cccc12 (centres undefined)	0	?	0	?	0	0
CC(OCC(O)CN1CCN(S(=O)(=O)c2ccc(Cl)cc2)CC1)c1ccc(Cl)cc1 (centres undefined)	-	10µM	-	12µM	0	-
O=C(NCc1ccc(F)cc1Cl)c1ccc(CSCc2ccccc2Cl)o1	0	?	-	?	-	-
COc1cc(C(=O)NC2CCN(C)CC2)ccc1Nc1ncc2c(n1)N(CCc1ccccc1)CCC(=O)N2C	-	14.6µM	0.206µM	23.1µM	0	9.2µM
Cc1nn(CC(=O)NC(C)c2ccccc2)c(=O)c2cc3occc3n12 (centres undefined)	-	0	-	0	-	-
CCOc1ccc(C(=O)CCC(=O)NCC(=O)Nc2c(C)cccc2C)cc1	0	0	0	0	0	0
C[N+](C)(C)CCOP(=O)([O-])OP(=O)(O)OCC1OC(n2ccc(N)nc2=O)C(O)C1O (centres undefined)	-	0	-	0	-	-
O=C(Nc1cccc(Cl)c1)Nc1ccccc1C(=O)NCc1ccco1	0	18µM	0	18µM	-53	0
COC(=O)C1=C(C)N(c2ccc(S(N)(=O)=O)cc2)C(=O)C1	0	0	0	0	0	0
COc1ccc(-c2nc(NC(=O)c3[nH]c(C)c(C(C)=O)c3C)sc2C)cc1	0	?	0	?	-81.8	?
CCc1ccccc1NC(=O)C1=CN2CCS(=O)(=O)N=C2C=C1	0	0	0	0	0	0
Cc1ccn2cc(-c3cccc(S(=O)(=O)N4CC(C)OC(C)C4)c3)nc2c1 (centres undefined)	0	?	0	?	0	0
N#Cc1ccc(C(=O)N2CCCC(c3cc(C(=O)NCc4cccnc4)no3)C2)cc1 (centres undefined)	-	?	-	?	0	-
COc1cc(Cl)ccc1NC(=O)COc1ccccc1C(=O)N1CCN(c2ccc(O)cc2)CC1	0	23µM	0	23µM	0	0
Cc1ccc2cccc(NC(=O)c3ccc(C#N)cc3F)c2n1	-	0	-	0	-	-
O=C(CSc1n[nH]c(-c2ccccc2O)n1)N1CCCc2ccccc21	0	20.6µM	?	?	0	?
COc1cc(CN(C(=O)COc2ccc(Cl)c(C)c2)c2ccccn2)cc(OC)c1OC	-	10.3µM	-	11.6µM	-	-
CC(C)C[C@H]1CNC(=S)N1CC1CCCN1C[C@H](CC(C)C)N1C[C@H](Cc2ccccc2)N(CC2CCCCCC2)C1=S (some centres undefined)	-	23µM	0	?	0	0
CCOc1ccccc1-n1nnnc1SCC(=O)N1CCCC1=O	0	0	0	0	0	0
Cc1cccc(NC(=O)c2cc(S(=O)(=O)N(C)c3ccc(F)cc3)ccc2Cl)n1	0	8.2µM	0	?	?	?
CN(C(=O)Cn1cc([N+](=O)[O-])ccc1=O)C1CCCCC1	0	0	0	0	0	0
Cc1ccc2c(c1)COc1c3ccc(C(=O)N[C@@H](CO)C(C)C)cc3nn1-2	0	18µM	0[9.22 µM]	23µM	0	0

Screening data from PubChem.
